# TEAD-YAP block: TEAD-YAP interaction inhibition; HEK-TIYL cells, TEAD-Gal4/YAP UAS-luciferase luminescence; inhibition, % at 9.12 µM; 640,000 tested, 1.4% active; in the data active = inhibition above about 32%;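 note: 0% = median of test compound wells and 100% = reference inhibitor wells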
# FBW7 act: human FBW7 E3 ligase activation, primary screen; 650,000 tested, 0.13% active; AlphaScreen FBW7–phospho-cyclin E peptide binding, activator screen; AID 1259310; normalized activity (activation), % at 26.1 µM; in the data active = normalized activity above about 1.9%;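 note: purified mutant Fbw7 with reduced substrate affinity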
# MITF inh: human MITF inhibition, primary screen | 650,000 tested, 0.91% active | AlphaScreen MITF homodimerization, bead proximity signal | AID 1259374 | O75030 | inhibition, % at 2.6 µM; in the data active = inhibition above about 50%;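 note: 0% = vehicle wells with protein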
# GPR151 activ: human GPR151 activation; Q8TDV0; PathHunter beta-arrestin GPR151 cells, luminescence; activation, % at 11.2 µM; 650,000 tested, 1% active; AID 1508602; in the data active = activation above about 4.9%;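 note: 0% = median of compound wells and 100% = cells with positive control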
# GPR151 confirm: confirmation of human GPR151 activators | activation, % at 11.2 µM | 6,700 tested, under 10 active | GPR151 PathHunter beta-arrestin cells, luminescence, 90 min; % of EA-reagent control over plate median | AID 1508609 | shares compounds with GPR151 activ;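 active = mean percent activation across replicates above the confirmation screen cutoff of 4.91%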
# GPR119 counter: counter-screen for GPR151 activators: effect on human GPR119; GPR119 PathHunter beta-arrestin cells, luminescence, 90 min; 0 = compound-well median, 100 = enzyme-acceptor control; 6,700 tested, 0.3% active; shares compounds with GPR151 activ; AID 1508611; activation, % at 11.2 µM;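 active = mean percent activation in the counterscreen above 29.09%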;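 note: counterscreen on off-target GPR119 to flag nonselective hits from the GPR151 activator screen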
# Target sequence (Q8TDV5 whole entry, looked up): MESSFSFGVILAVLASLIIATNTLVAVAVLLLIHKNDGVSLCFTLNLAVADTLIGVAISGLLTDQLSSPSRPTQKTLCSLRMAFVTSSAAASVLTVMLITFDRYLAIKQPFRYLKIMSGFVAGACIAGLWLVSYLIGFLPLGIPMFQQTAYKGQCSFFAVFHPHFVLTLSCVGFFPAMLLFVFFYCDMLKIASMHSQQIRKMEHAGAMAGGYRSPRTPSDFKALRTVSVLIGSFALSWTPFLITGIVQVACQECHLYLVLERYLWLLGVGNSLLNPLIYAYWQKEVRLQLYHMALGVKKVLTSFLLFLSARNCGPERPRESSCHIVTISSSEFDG
# An asterisk follows results filed as active; x = no result shown; ! = not active in a repeat. The list is not random: actives were taken first. Their share in the collection is about 3.4%.
SMILES,TEAD-YAP block,FBW7 act,MITF inh,GPR151 activ,GPR151 confirm,GPR119 counter
Cc1c([N+](=O)[O-])cc(C(=O)NNc2ccccc2)cc1[N+](=O)[O-],10.2,0.0,-1.1,2.6,x,x
O=C1CC(c2nc3ccccc3n2Cc2ccccc2F)CN1c1ccccc1 (centres undefined),-10.7,-0.2,-3.1,8.8*,-0.1,-9.2
CN=c1nc(-c2ccccc2)n(-c2ccccc2)s1,-6.9,0.0,2.5,-0.5,x,x
COc1cccc(OC/C(O)=C(\C#N)c2nc3ccccc3[nH]2)c1,-0.8,-0.1,-0.4,5.2*,-0.1,0.5
COc1ccc(-c2noc(N3CCC(C(=O)NCc4ccc5c(c4)OCO5)CC3)n2)cc1,-0.5,0.0,9.0,7.9*,0.3,2.6
CN1CCCN(Cc2ccc(F)cc2)CC1,-3.4,-0.2,48.7,6.0*,-0.1,16.8
CC(C)CC(=O)N1CCC(n2nnc3ccccc3c2=O)CC1,0.3,1.1,27.2,6.0*,1.0,5.1
Cc1nc2c(c(=O)[nH]1)CN(C(=O)C1(c3cccc(F)c3)CCCC1)CC2,2.8,0.1,-0.2,6.5*,-0.1,5.3
Cc1ccc(C(=O)Nc2cc(C(N)=O)cc(C(N)=O)c2)cc1S(=O)(=O)N1CCCCC1,-2.2,0.0,10.6,6.4*,0.0,3.5
COc1ccc(S(=O)(=O)/N=C2/NC(=O)/C(=C\c3ccco3)S2)cc1,6.3,0.1,13.7,7.4*,-0.6,-1.1
CC(=O)Nc1ccc(Nc2nc(-c3ccc(C(=O)N4CCN(C)CC4)cc3)nc3c2ncn3C2CCCCC2)cc1,-14.3,0.0,-0.2,-0.8,x,x
CCOC(=O)c1sc(=NC(=O)c2cccc3ccccc23)n(C)c1C,4.7,0.0,3.1,7.8*,0.2,6.0
CC(=O)Nc1sc2c(c1C(=O)Nc1ccc(Cl)cc1)CCC(C)C2 (centres undefined),-9.7,0.0,-2.2,0.5,x,x
O=C(NCCCO)C(=O)NCC1OCCCN1S(=O)(=O)c1ccc(Cl)cc1 (centres undefined),-9.3,-0.2,-3.3,9.5*,0.0,-5.9
CC1CCCN(S(=O)(=O)c2ccc([N+](=O)[O-])cc2)C1 (centres undefined),-3.9,-0.3,4.0,5.7*,1.2,1.6
COc1ccc(CN2CCN(C(=O)c3ccccc3OC)CC2)cc1OCc1ccccc1,1.8,0.1,40.7,-2.0,x,x
CCOC(=O)CSC1=C(C#N)C(c2ccco2)C(C(=O)Nc2ccccc2)=C(C)N1 (centres undefined),-7.8,1.2,-2.9,5.0*,0.6,-1.2
CC(C)n1c(-c2csc3ccccc23)nc2c(NCCCN3CCCC3=O)ncnc21,4.5,0.0,-2.2,6.8*,0.6,-3.7
N/C(=N/OCc1ccc(Cl)c(Cl)c1)c1nonc1N,-42.7,0.3,22.0,8.7*,-1.0,-2.8
COc1cc(-c2cccc3cnc(Nc4ccc(-n5cnc(C)n5)cc4)nc23)ccn1,14.3,0.1,27.8,1.0,x,x
CC1=CCC2C(=O)N(C(C)c3ccccc3)C(=O)C2C1 (centres undefined),1.0,0.0,-6.6,7.5*,-1.2,-6.7
N#CC1=C(N)Oc2n[nH]c(-c3ccccc3)c2C1c1ccc([N+](=O)[O-])cc1Cl (centres undefined),-19.5,0.2,1.3,1.0,x,x
Cc1ccc(NS(=O)(=O)c2ccc(NC(=O)CCCOc3ccccc3)cc2)cc1,-10.1,0.0,10.2,6.7*,0.6,4.1
CCCCOC(=O)Nc1sc2c(c1C(N)=O)CCCC2,-11.2,1.0,16.1,0.2,x,x
CCN(CC)C(=O)C1CCCN(c2ccc([N+](=O)[O-])cc2S(=O)(=O)N2CCCC2)C1 (centres undefined),-16.8,0.1,-3.5,7.0*,0.2,14.5
SMILES,TEAD-YAP block,FBW7 act,MITF inh,GPR151 activ,GPR151 confirm,GPR119 counter
NS(=O)(=O)c1ccc(CCNC(=O)c2cccc(C#CC3(O)CCCCC3)c2)cc1,-0.3,0.2,-9.4,5.0*,0.6,-4.9
COc1ccc(C(C)=O)cc1CSc1nc(NCCc2ccccc2)c2ccccc2n1,-2.5,-0.2,2.9,-0.3,x,x
O=C1C(=O)N(CCN2CCOCC2)C(c2cccnc2)/C1=C(/O)c1ccc(S(=O)(=O)N2CCOCC2)cc1 (centres undefined),3.1,0.1,13.7,6.5*,0.7,3.1
S=C(c1ccc(OCc2ccccc2)cc1)N1CCCCC1,-26.0,-0.4,0.9,-1.9,x,x
CCC1CCCCN1C(=O)CN1C(=O)NC(C)(c2ccc3ccccc3c2)C1=O (centres undefined),4.0,-0.1,4.4,2.1,x,x
O=c1c2cc3c(cc2nc(SCc2cccc(F)c2)n1Cc1ccco1)OCO3,-3.0,-0.1,-5.2,-0.9,x,x
COc1cc(C(=O)n2nc(N)c3cc4ccc(C)cc4nc32)cc(OC)c1OC,41.0*,-0.1,1.9,7.8*,1.4,11.0
CC1CCC(Nc2nc3ccccc3c3nc(-c4cccnc4)nn23)CC1 (centres undefined),-2.2,-0.1,-0.7,8.1*,0.6,10.3
CC1CC(=O)N(c2ccc(NCC3CCCO3)c([N+](=O)[O-])c2)C1=O (centres undefined),0.2,0.1,0.5,-0.3,x,x
COc1cccc(CN2CCN(Cc3cccc(OCCO)c3)CC2CCO)c1 (centres undefined),8.7,-0.2,-2.9,5.2*,0.0,0.5
COC(=O)c1ccc(NC(=O)COc2ccc(C34CC5CC(CC(C5)C3)C4)cc2)cc1,6.9,0.0,4.5,5.3*,-0.8,3.4
COc1ccccc1NC(=O)c1cc2ccccc2oc1=Nc1ccc(Cl)cc1Cl,-19.2,-0.2,-1.8,9.2*,0.4,9.1
Cc1ccc2c(c1)CN(CC(=O)N1CCC(c3ccncc3)CC1)CC(c1ccsc1)O2 (centres undefined),-6.9,-0.1,6.7,-1.1,x,x
COc1cccc(Nc2ncnc3c2cnn3-c2ccc(Cl)cc2)c1,0.8,0.1,-5.9,-1.2,x,x
O=C(O)c1cc(NC(=O)c2ccc(Cl)cc2Cl)cc(C(=O)O)c1,12.8,0.1,-0.1,3.9,x,x
COc1cc(Br)cc(/C=N/NC(=O)c2ccccc2Br)c1O,3.1,-0.1,38.0,0.6,x,x
COc1ccc(NC2CC(=O)N(c3ccc(OC)cc3)C2=O)cc1 (centres undefined),0.3,-0.2,-4.8,-1.9,x,x
OC(COc1ccccc1CNCCOc1cccnc1)CN1CCc2ccccc2C1 (centres undefined),13.5,-0.1,2.6,-0.8,x,x
O=C(Nc1nnc(C(F)(F)F)s1)c1ccc(Cl)c(Cl)c1,-22.0,-0.2,8.2,3.3,x,x
O=C(c1cc(-c2ccccc2)on1)N1CCCCCC1,-66.8,0.7,23.3,-1.0,x,x
Cc1ccc(-c2csc(C(C#N)=C3CCCCC3)n2)cc1,-62.2,-0.1,2.4,5.4*,-0.3,-10.4

# Source: PubChem BioAssay
